Assay outcomes deposited in PubChem BioAssay by National Center for Advancing Translational Sciences (NCATS).
NS1 function inh – qHTS Assay for Inhibitors of Influenza NS1 Protein Function. Potency, µM (highest dose often 46.1 µM). hit rate 0.4% among 270,000; calls by dose curve; further: actives are rising curves; nearly all actives have a fitted effect of over 50% in size
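A cell-based growth assay was used: compounds that relieve NS1-induced slow growth of budding yeast raise OD600. Assay medium was yeast nitrogen base with ammonium sulphate and -URA supplement, pH 6.0, with 2% galactose.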
LmPK inh – qHTS Assay for Inhibitors of Leishmania Mexicana Pyruvate Kinase (LmPK) | Q27686 | purified LmPK, Kinase-Glo ATP luminescence, 1 h | Potency, µM (top dose mostly 57.5 µM), hits mostly inhibitors | hit rate 0.37% among 290,000 | AID 1721, 2009
Target sequence (Q27686 whole entry, looked up): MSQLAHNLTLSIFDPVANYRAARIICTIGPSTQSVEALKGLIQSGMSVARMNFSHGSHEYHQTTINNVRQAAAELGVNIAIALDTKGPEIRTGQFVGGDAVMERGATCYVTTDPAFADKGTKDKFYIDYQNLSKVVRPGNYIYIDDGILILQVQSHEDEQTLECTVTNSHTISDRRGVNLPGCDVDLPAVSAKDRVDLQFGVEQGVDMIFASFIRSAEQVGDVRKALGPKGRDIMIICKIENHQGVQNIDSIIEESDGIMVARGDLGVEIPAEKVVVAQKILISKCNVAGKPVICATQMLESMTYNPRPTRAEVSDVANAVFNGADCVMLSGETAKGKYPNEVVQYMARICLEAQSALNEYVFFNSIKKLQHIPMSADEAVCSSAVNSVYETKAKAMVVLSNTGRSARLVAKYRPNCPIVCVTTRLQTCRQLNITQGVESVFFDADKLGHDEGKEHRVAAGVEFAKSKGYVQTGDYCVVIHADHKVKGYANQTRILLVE
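Purified LmPK (0.1 nM) with 0.5 mM PEP and 0.1 mM ADP in imidazole buffer pH 7.2 with MgCl2/KCl, 1 h at room temperature. ATP formed was read by luciferase luminescence and normalized to no-enzyme and uninhibited controls.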
Tb PYK inh – qHTS of Trypanosoma Brucei Inhibitors; hit rate 0.12% among 410,000; Potency, µM (doses to about 76.8 µM), usual class: inhibitors; TbPYK enzyme, Kinase-Glo Plus ATP luminescence, 45 min; pyruvate kinase (Trypanosoma brucei), Q57TT1; further: nearly all actives have a fitted effect of over 50% in size
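Quantitative HTS: titrated library compounds versus trypanosomal pyruvate kinase in TEA buffer (pH 7.2) containing KCl, MgCl2, BSA and Tween-20. Reactions were initiated with ADP, 130 uM final. Kinase-Glo Plus luminescence was read after 45 min at RT.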
RE007 growth inh – qHTS Assay for Inhibitors of the HIV-1 protein Vpr; hit rate 0.21% among 360,000; Potency, µM (series often up to 92.2 µM), usual class: inhibitors; S. pombe RE007 Vpr strain, BacTiter-Glo ATP luminescence, 24 h; active means well fitted falling curve with a large enough effect; inconclusive means small, poorly fitted or top-dose-only effect; inactive means no such curve, though single readings can be large or run the other way; further: nearly all actives have a fitted effect of over 50% in size
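Fission yeast RE007 carrying one integrated HIV-1 vpr copy, seeded at OD 0.01 in PMG+AL medium with 23 nL pinned compound. Grown 24 h at 30 degrees; viability read by BacTiter-Glo luminescence after 5 min.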
AMA1-RON2 inh – qHTS for Inhibitors of AMA1-RON; Towards Development of Antimalarial Drug Lead: Primary Screen. AID 720542, 2013. Potency, µM (doses to about 58.2 µM), usual class: inhibitors. AlphaScreen AMA1-biotinylated RON2 peptide binding. Plasmodium falciparum AMA1 (3D7) - RON2 peptide interaction. hit rate 0.2% among 360,000; further: nearly all actives have a fitted effect of over 45% in size
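AMA1 (3D7) with his tag at 25 nM final met compounds first, then biotinylated RON2 peptide at 25 nM; detection used donor plus acceptor beads, 10 µg/mL apiece, read by AlphaScreen after 30 min at room temperature.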
Flu NS1 inh – Assay for Inhibitors of Influenza NS1 Protein Function: Hit Validation; shares compounds with NS1 function inh; influenza NS1 function cell assay, 15-point titration; activity change, negative = inhibition, % at 32.9 µM; 1,400 tested, under 10 active; AID 492980, 2010; calls by dose curve
PR8 titer – Assay for Inhibitors of Influenza NS1 Protein Function: Influenza virus replication assay in MDCK cells infected with virus A/PR/8/34; shares compounds with NS1 function inh; MDCK infected influenza A/PR/8/34, virus titer TCID50; active compounds read low; virus titer (log TCID50), log10 TCID50 at 5 µM; hit rate 30% among 95; AID 504647, 2011; call rule not given here
Each line names hits and unclear results; the compound was inactive in the other large screens (follow-up assays come after a bar, where shown). Rows were chosen to be rich in hits. Some 0.92% of all compounds tested hit in one or more screens of this group. Unless noted, the call rests on the fitted dose curve; in most records, active means well fitted curve in the direction sought with a large enough effect; inconclusive means small, poorly fitted or top-dose-only effect, or another doubt; inactive means no such curve, though single readings can be large; an effect the other way counts as inactive or inconclusive.

CCC(=O)Nc1ccc(NC(=S)NC(=O)c2cc3ccccc3o2)cc1	RE007 growth inh inconclusive
CCOC(=O)C1=C(CSc2nc3c(cc2C#N)CN(C)CC3)OC(N)=C(C#N)C1c1ccc(F)cc1 (stereo unspecified)	NS1 function inh 10µM, AMA1-RON2 inh inconclusive | Flu NS1 inh inactive
Cc1cc(N2CCCC2)nc(-c2ccccc2O)n1	NS1 function inh 0.71µM | Flu NS1 inh inactive
Nc1nonc1-n1nnc(C(=O)N/N=C/c2ccco2)c1CSc1ccccc1	NS1 function inh inconclusive | Flu NS1 inh inactive
CC(C)(C)OC(=O)[C@H](Cc1ccccc1)NC(=O)c1nc[nH]c1C(=O)NCC(=O)OCc1ccccc1	NS1 function inh 11µM | Flu NS1 inh inactive
CC(C)=CCC/C(C)=C\CC/C(C)=C\CC/C(C)=C\CC1=C(C)C(=O)c2ccccc2C1=O	none (no result: NS1 function inh, LmPK inh, RE007 growth inh, AMA1-RON2 inh)
Cc1c(NC(=O)C(C)OC(=O)c2cc(-c3cccc4ccccc34)nc3ccccc23)c(=O)n(-c2ccccc2)n1C (stereo unspecified)	NS1 function inh 11µM (no result: RE007 growth inh) | Flu NS1 inh inactive
O=C(c1cnn2c(C(F)(F)F)cc(-c3cccs3)nc12)N1CCN(C(c2ccccc2)c2ccccc2)CC1	NS1 function inh 16µM | Flu NS1 inh inactive
C[C@H](NC(=O)c1nc[nH]c1C(=O)N[C@@H](C)C(=O)OC(C)(C)C)C(=O)OCc1ccccc1	none
O=S(=O)(NCCc1csc2nc(-c3ccc(F)cc3)nn12)c1ccc(Oc2ccccc2)cc1	none (no result: NS1 function inh, LmPK inh, RE007 growth inh, AMA1-RON2 inh)
O=C1/C(=C/c2cccnc2)Oc2cc(OS(=O)(=O)c3ccc(Cl)cc3)ccc21	NS1 function inh 3.5µM | Flu NS1 inh inactive
CCc1cc(=O)oc2cc(C)cc(OCC(=O)N[C@@H](CSCc3ccccc3)C(=O)O)c12	NS1 function inh 10µM | Flu NS1 inh inactive | PR8 titer 7.3
CCOC(=O)CN1CC23C=CC(O2)C(C(=O)Nc2cc(OC)ccc2OC)C3C1=O (stereo unspecified)	none
CCC(C)(C)OC(=O)N[C@@H](Cc1c[nH]c2ccccc12)C(=O)N[C@@H](CCSC)C(=O)N[C@@H](CC(=O)O)C(=O)N[C@@H](Cc1ccccc1)C(N)=O	none (no result: NS1 function inh, LmPK inh, RE007 growth inh, AMA1-RON2 inh)
COc1ccc(-n2c(Cc3cccn3C)nnc2SCC(=O)Nc2ccccc2)cc1	none
O=C1CN(C(=O)c2ccc(Br)o2)C(c2ccccc2)c2cc(Br)ccc2N1 (stereo unspecified)	NS1 function inh 11µM | Flu NS1 inh inactive
Cc1ccc(C(=O)Nc2ccccc2C(=O)O)cc1S(=O)(=O)Nc1ccccc1	NS1 function inh 16µM | Flu NS1 inh inactive
O=C(Cc1ccc(Cl)cc1)Nc1ccc(S(=O)(=O)N2CCOCC2)cc1	none
O=C(NCc1ccc(C(F)(F)F)cc1)C12CN(Cc3ccccc3)CC1C(c1cccc([N+](=O)[O-])c1)=NO2 (stereo unspecified)	NS1 function inh 13µM | Flu NS1 inh inactive
CCOc1cccc2sc(N3CCN(C(=O)c4ccc5c(c4)CCCC5)CC3)nc12	none (no result: NS1 function inh, LmPK inh, RE007 growth inh, AMA1-RON2 inh)
Fc1ccc(Nc2ncnc3ccccc23)cc1	none
Cc1ccc(C(=O)Nc2ccccc2C(=O)NCc2ccco2)cc1S(=O)(=O)N1CCCCC1	NS1 function inh 10µM | Flu NS1 inh inactive
O=C1/C(=C/c2cccnc2)Oc2cc(OS(=O)(=O)c3ccccc3)ccc21	NS1 function inh inconclusive
COCCNC(=O)c1c(NC(=O)Cc2coc3cc(C)ccc23)sc2c1CCCC2	none (no result: NS1 function inh, LmPK inh, RE007 growth inh, AMA1-RON2 inh)
O=C(CSc1nc2ccccc2c(=O)n1-c1ccc(F)cc1F)Nc1ccc2c(c1)CCC2	NS1 function inh 13µM | Flu NS1 inh inactive
c1ccc(-n2cnc3cc(NCc4ccccn4)ccc32)cc1	AMA1-RON2 inh inconclusive
COc1ccccc1-c1nc2c(c(SCC(=O)Nc3ccc(C)c(C)c3)n1)Cc1c(CO)cnc(C)c1O2	none (no result: NS1 function inh, LmPK inh, RE007 growth inh, AMA1-RON2 inh)
Cc1ccc(-n2c(SCC(=O)NNC(=S)Nc3ccccc3)nc3ccccc3c2=O)cc1	NS1 function inh 4.5µM (no result: RE007 growth inh) | Flu NS1 inh inactive
COc1ccc(-c2cn3cccnc3n2)cc1NC(=O)Nc1cc(C)ccc1C	none (no result: NS1 function inh, LmPK inh, RE007 growth inh, AMA1-RON2 inh)
CC1Oc2ccccc2N(CC(=O)N2CCCc3ccccc32)C1=O (stereo unspecified)	none
CC(C)(C)c1nc(N2CCN(C(=O)c3ccco3)CC2)c2nnn(Cc3ccccc3Cl)c2n1	NS1 function inh 13µM, AMA1-RON2 inh inconclusive | Flu NS1 inh inconclusive
c1ccc2sc(-c3ccncc3)nc2c1	LmPK inh inconclusive
NC(=O)C1CCN(S(=O)(=O)c2ccc(N3CCCCS3(=O)=O)cc2)CC1	none (no result: NS1 function inh, LmPK inh, RE007 growth inh, AMA1-RON2 inh)
COc1ccc(C(=O)c2oc3ccccc3c2NC(=O)c2nc(SC)ncc2Cl)cc1Cl	none (no result: NS1 function inh, LmPK inh, RE007 growth inh, AMA1-RON2 inh)
COc1ccc([C@H]2[C@H](C(=O)C(C)(C)C)N3N=Cc4ccccc4C3[C@]23N=C(c2ccccc2)OC3=O)cc1 (stereo partly specified)	NS1 function inh 2µM | Flu NS1 inh inactive
O=C(CSCC(=O)N1CCCc2ccccc21)Nc1nc(-c2ccccc2)cs1	NS1 function inh 20µM | Flu NS1 inh inactive
CN(C)CCOc1ccccc1Cc1ccccc1 (tested in a mixture with another compound)	none (no result: NS1 function inh, LmPK inh, RE007 growth inh, AMA1-RON2 inh)
COc1cc(NC(=O)CSc2nc3ccccc3n2-c2ccccc2)c(C)cc1[N+](=O)[O-]	NS1 function inh 22µM (no result: RE007 growth inh) | Flu NS1 inh inactive | PR8 titer inactive
COc1cccc(CN2CC(O)=C(c3nc(-c4ccc(Cl)cc4)cs3)C2=N)c1	NS1 function inh 5µM | Flu NS1 inh inactive
